Lmaj promast – Leishmania major promastigote growth inhibition, primary screen. Leishmania major promastigotes, resazurin fluorescence viability. inhibition, % at 10 µM. 200,000 compounds, 9% hits; in the data active = inhibition above about 50%;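 note: promastigotes grown with compound for 44 hours at 28 °C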
WT yeast gro inh – growth inhibition of WT strain, primary screen, mitochondrial fusion inhibitor project, WT and mutant strains, chemical genetic; AID 1362, 2008; mitochondrial fusion phenotypic screen; 190,000 compounds, 2.1% hits; inhibition, % at 10 µM; in the data active = inhibition above about 58%; tested in S. cerevisiae
CHOP inh – inhibitors of CHOP promoter induction, primary screen, cell-based, unfolded protein response, luciferase reporter; CHO-K1 CHOP-promoter luciferase, tunicamycin-induced, 15-18 h; inhibition, % at 10 µM; 220,000 compounds, 3.8% hits;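 active = compounds that reduced the stress-induced luciferase reporter signal by more than about 70% of percent inhibition, limit read from the data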;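 note: 0% = tunicamycin plus vehicle and 100% = wells without tunicamycin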
RAM network inh – inhibitors of the yeast RAM network, primary screen, dse1pr::URA3 reporter, 5-FOA selection; S. cerevisiae dse1pr::URA3 reporter, 5-FOA growth OD615, 2 d; analog-sensitive cbk1-as2 kinase mutant strain; 190,000 compounds, 1.8% hits; inhibition, % at 50 µM;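 active = inhibition above a set limit, 3 SD over mean compound inhibition, cut at about 8.4% in these data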;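 note: 0% = DMSO-only wells with no growth and 100% = 10 µM 1-NA-PP1 full growth; inhibition rescues growth on 5-FOA so higher OD means more RAM inhibition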
The depositor's hits bear a star; / = not tested or not shown. Shown are actives, neighbours in structure and some others; about 13% of the full set was active somewhere.

SMILES	Lmaj promast	WT yeast gro inh	CHOP inh	RAM network inh
COc1ccc(S(=O)(=O)N2CC(C)N(S(=O)(=O)c3ccc(OC)cc3)CC2C)cc1 (stereo unspecified)	/	9	/	/
Fc1ccccc1C1c2cccn2CCN1C(=S)Nc1ccc(Br)cc1 (stereo unspecified)	23	62*	51	1
CCCCCC(=O)Nc1cccc(C2=NOC3(C2)C[C@@H](C(N)=O)N(C(=O)CC(c2ccccc2)c2ccccc2)C3)c1 (stereo partly specified)	/	/	38	/
O=C(Nc1ccccc1Oc1ccccc1)c1ccc(Br)o1	29	53	86*	1
Cc1ccc(C(C)C)c(OCCCN2C(=O)NC(C)(C)C2=O)c1	6	12	39	1
O=C(NCc1ccccc1)NC1(C(=O)N2CCN(c3ccccc3)CC2)CCCCC1	54*	-17	19	0
O=C(NCc1ccc2c(c1)OCO2)c1ccc(-c2ccc(Cl)cc2)o1	-6	69*	36	4
COc1ccc(C2N(c3ccc(C)cc3)CCN2c2ccc(C)cc2)cc1O	11	5	95*	0
CCOC(=O)c1sc2nc(CSc3ccccc3)nc(N3CCC(C(N)=O)CC3)c2c1C	27	71*	69	1
O=[N+]([O-])c1cc(/C=N/N/C(=N/c2ccccn2)c2ccccn2)ccc1O	52*	6	61	-1
Cc1nnc(SCCN2CCOCC2)c2nn(-c3ccccc3F)c(C)c12	53*	-6	41	-1
Cc1ccc(C(c2nnnn2C2CCCC2)N2CCN(c3nc4ccccc4s3)CC2)cc1 (stereo unspecified)	95*	/	/	/
CS(=O)(=O)N(CC(=O)Nc1ccccc1C(=O)NCCc1ccccc1)c1ccc2c(c1)OCCO2	99*	43	-10	8
O=C1/C(=C/c2ccc(O)c([N+](=O)[O-])c2)SC(=S)N1Cc1ccccc1	16	31	51	5
N#Cc1ccccc1NC(=O)CSC1=Nc2ccccc2C2CC=NN12 (stereo unspecified)	17	19	7	1
CSc1nnc(C)c(=O)n1COC(=O)c1cc(Cl)ccc1[N+](=O)[O-]	-5	-17	-12	0
COC(=O)c1c(NC(C)=O)sc(C)c1C	-3	4	12	-1
CC1=CC(=O)C(C(C)C)=C/C1=N/OC(=O)c1cccc([N+](=O)[O-])c1	100*	-1	49	0
COc1ccc(N2CCN(C(=O)CC3NC4CCCCC4NC3=O)CC2)cc1 (stereo unspecified)	-3	-12	33	1
COC(=O)C1=C(C)NC(=O)CC1c1cccc(Cl)c1Cl (stereo unspecified)	0	11	39	2
CCN(CC)C(=O)CSc1nc2c(sc(=S)n2-c2ccccc2)c(=O)n1Cc1ccco1	39	-25	27	8
O=C(CSc1c(Cl)cccc1Cl)N1CCC(c2nc3ccccc3s2)CC1	-2	-1	9	9.4*
Cc1c(Cl)cccc1NC(=S)N1CCN(Cc2ccc3c(c2)OCO3)CC1	74*	6	13	4
Cc1ccc(N2C(=O)C3C4C=CC(CNC(=S)Nc5ccc(Cl)cc5)(O4)C3C2=O)cc1 (stereo unspecified)	83*	14	32	0
CCOC(=O)C1(CCOc2ccccc2)CCN(Cc2nccn2CC)CC1	31	19	56	0
SMILES	Lmaj promast	WT yeast gro inh	CHOP inh	RAM network inh
O=C(Cc1coc(-c2ccc(F)cc2)n1)N1CCOCC1	-5	13	-1	1
COC(=O)c1ccccc1NC(=O)C(=O)NCc1ccncc1	1	-9	2	0
CCOC(=O)C1=C(C)NC(=S)NC1c1ccc(-c2ccc(Cl)cc2)o1 (stereo unspecified)	63*	66*	72*	4
COc1ccccc1C1C(C(C)=O)=C(C)N=c2s/c(=C\c3cc(OC)c(OC)c(OC)c3)c(=O)n21 (stereo unspecified)	55*	19	19	5
Cc1cccc(NC(=O)C2CCN(c3nccc(C)n3)CC2)c1	7	-4	11	0
Cc1ccc(NC(=O)Cn2cccc2)cc1C	-5	-16	1	-1
c1ccc(-c2cc(-c3ccncc3)nc3ccc4ccccc4c23)cc1	14	7	89*	5
COc1ccccc1COCC(O)CN(Cc1ccco1)Cc1ccccc1O (stereo unspecified)	82*	24	24	2
CCOc1ccc(-c2cc(CCCC(=O)NCc3ccco3)no2)cc1	-4	12	84*	2
CN(Cc1ccccc1)C1=CC(=[N+]2CCCC2)CC(C)(C)C1	/	/	21	/
COc1cccc(NC(=O)N2CCN(c3nnnn3-c3ccccc3)CC2)c1	17	1	-3	-1
O=[N+]([O-])c1ccc(N2CCN(S(=O)(=O)c3ccccc3[N+](=O)[O-])CC2)cc1NCc1cccnc1	68*	-10	24	1
O=C(c1cccc(Cl)c1)N1CCC(=O)N(C(COCc2cccc(Cl)c2)Cc2ccccc2)CC1 (stereo unspecified)	2	52	20	9.5*
COc1ccc(C(=O)/C=C2/c3ccccc3CC(C)(C)N2C)cc1OC	9	-3	-9	1
O=C(CSc1nnc2ccccn12)c1ccc(Cl)cc1	-1	2	-23	2
Cc1cc(C)cc(NC(=O)c2cc(C)n(Cc3cccs3)c2C)c1	/	/	-53	/
O=C(CN1CCCN(S(=O)(=O)c2ccc(Br)cc2)CC1)Nc1ccc2c(c1)OCO2	86*	5	23	1
Nc1ccc(C(=O)OCc2nc3cc4ccccc4cc3[nH]2)cc1	63*	12	-2	2
O=C(Oc1nsnc1N1CCOCC1)N1CCCCC1	15	/	/	/
CCN1C(=O)CSc2ccc(C(=O)NC3CCCCC3)cc21	1	-17	-8	8.7*
Cc1cccc(OCC(=O)N/N=C/c2cccn2C)c1	/	/	-4	/
CCCCCCCCNC(=O)/C(C#N)=C/c1ccccc1[N+](=O)[O-]	58*	68	94*	5
COCCNC(=S)N(Cc1cc2cc(C)ccc2n2nnnc12)C1CCCC1	12	3	-3	5
CN(C)c1ccc(O)c2c1CC1CC3[C@@H](N(C)C)C(=O)C(C(N)=O)=C(O)[C@]3(O)C(=O)C1=C2O (stereo partly specified)	83*	60*	31	1
COc1ccc(C2CC(c3ccccc3)=NN2c2ccc(S(N)(=O)=O)cc2)cc1OC (stereo unspecified)	26	5	13	4
CC1(C)CC2(CCO1)C(Nc1ccccc1)=NC(=S)N2CC(N)=O (stereo unspecified)	/	/	6	/
Cc1ccc(OCCNC(=O)/C=C/c2ccc([N+](=O)[O-])cc2)cc1C	-2	17	5	5
CCOC(=O)c1ccc(NC(=O)CSc2nc3ncccc3[nH]2)cc1	63*	-14	-4	3

High-throughput results deposited in PubChem BioAssay by several laboratories.
